This is one part of a sample in which hits are shown more often than they occur.
Tg IFNy HTS – blocks Toxoplasma gondii growth in the presence of IFN-gamma; Toxoplasma gondii growth in IFN-gamma-treated host cells; active compounds read low; AID 1259416; 3.8% of 69,000 active; activity change, negative = inhibition, % (test concentration not listed); in the data active means activity change below about -70%, passing the limit was not always enough;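 further: host cells are HeLa cells infected with Toxoplasma gondii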
Of the large screens only hits and unclear results are named; the others gave an inactive call; ! = not active in a repeat.

CCCC(NC(=O)c1cnc(N2CCOCC2)nc1)c1cccs1 (centres undefined)	none
Cn1ccnc1CN1CCC2(CC1)CN(Cc1cccnc1)CCO2	none
COc1ccc(S(=O)(=O)Nc2ccc3c(c2)C(=O)N([C@H](C)CO)C[C@H](C)[C@H](CN(C)S(=O)(=O)c2ccc(Cl)cc2)OCCCC[C@H](C)O3)cc1	Tg IFNy HTS -82
Cc1cc2cc3c(cc2n2c(=O)n(Cc4ccccn4)nc12)OCO3	none
CCOCC1c2c(ncn2C)CCN1C(=O)c1cnc(C)cn1 (centres undefined)	none
O=C(c1cccc2cc[nH]c12)N1CCOC(C(F)(F)F)C1 (centres undefined)	none
Cc1noc(C)c1NC(=O)Nc1ccc2c(c1)C(=O)N([C@H](C)CO)C[C@@H](C)[C@H](CN(C)S(=O)(=O)c1cccs1)OCCCC[C@H](C)O2	none
CCCNC(=O)c1cc(-c2cnc(-c3cccnc3)nc2)cn1C	Tg IFNy HTS -91
C[C@H]1CCCCO[C@H](CN(C)C(=O)C2CCCCC2)[C@@H](C)CN([C@@H](C)CO)C(=O)c2cc(NS(=O)(=O)c3ccccc3)ccc2O1	none
c1csc(CN2CCC3(CCCN3CC3CC3)CC2)c1	none
CCOc1ccccc1NC(=O)CN1CCC2(CC1)N=C(c1ccc(C)c(C)c1)C(=O)N2	none
CCOc1ccc(-c2nc(CN3CCN(C(=O)Nc4cccc(C)c4C)CC3)c(C)o2)cc1	none
CCOc1cccc(-c2csc(CN3CCNCC3)c2)c1	none
O=C1NCCN2CCN(C(=O)C3CCN(C4CCCC4)CC3)CC12 (centres undefined)	none
CCOc1cccc(CC(=O)N2CCc3c([nH]c4ccccc34)C2c2cccnc2)c1OCC (centres undefined)	none
CSc1cccc(NC(=O)CN2C(=O)CCc3cc(S(=O)(=O)N4CCCCC4C)ccc32)c1 (centres undefined)	Tg IFNy HTS -85.6
Cn1nc(C(=O)NCc2ccccc2-n2ccnc2)c2c1CCCC2	none
Cc1occc1C(=O)NN1CC(=O)N(C23CC4CC(CC(C4)C2)C3)C1=O	none
CCCc1nc(N2Cc3cnc(Cc4ccc(OC)cc4)nc3C2)no1	none
CCCCCCCCCCCCCCCCCCc1ccc(C(=O)/C=C/C(=O)O)cc1	none
COc1ccc(S(=O)(=O)Nc2ccc3c(c2)C(=O)N([C@@H](C)CO)C[C@@H](C)[C@@H](CN(C)S(=O)(=O)c2ccc(Cl)cc2)OCCCC[C@@H](C)O3)cc1	Tg IFNy HTS -137
CCOC(=O)N[C@H]1C[C@@H](C(=O)NCCc2cccc(Cl)c2)N(C)C1	none
Cc1noc(C)c1CC(=O)N1CC(=O)N(C(C)C)CC(OCc2ccc(OC(F)(F)F)cc2)C1 (centres undefined)	none
CC1CCN(S(=O)(=O)c2ccc3c(c2)CCC(=O)N3CC(=O)NC2CCCc3ccccc32)CC1 (centres undefined)	none
COc1cc(Cl)ccc1C(=O)NCC1CCCN(C)C1 (centres undefined)	none
COc1cccc(CN2CCC3(CCN(CC4CCOCC4)C3)C2=O)c1 (centres undefined)	none
COCc1cc(CN2CCCC2c2cc(-c3cn[nH]c3)cc(C)n2)ccc1OC(C)C (centres undefined)	none
C[C@@H]1CCCCO[C@@H](CN(C)S(=O)(=O)c2ccc(Cl)cc2)[C@H](C)CN([C@@H](C)CO)C(=O)c2cc(NC(=O)Nc3ccc(C(F)(F)F)cc3)ccc2O1	none
COc1ccc(Cl)cc1NC(=O)CN1C(=O)CCc2cc(S(=O)(=O)N3CCCCC3)ccc21	none
CC1CC(C)(C)N2C(=O)C(=O)c3cc(OC(=O)c4ccccc4)cc1c32 (centres undefined)	Tg IFNy HTS -96
CCN1CCn2c(C)nc(C(=O)N3CCOC(c4ccc(F)cc4)C3)c2C1=O (centres undefined)	none
Cc1nn(-c2ccccc2)nc1C(=O)Sc1ccc(Cl)cc1	none
Cc1oc(-c2ccc(C(=O)NCCC3=CCCCC3)cc2)nc1CN1CCc2ccccc21	none
Cc1ccc(S(=O)(=O)N(C)C[C@H]2Oc3cc(C#CC4CCCC4)ccc3S(=O)(=O)N([C@H](C)CO)C[C@H]2C)cc1	none
Nc1cccc(-c2nc3ccccc3[nH]2)c1	none
CCc1c(C)nc(C2CCCN2C(=O)C2CCN(S(=O)(=O)CC)CC2)[nH]c1=O (centres undefined)	none
Cc1ccc(NC(=O)Cn2c(=O)cc(C(=O)N3CCCCC3)c3ccccc32)cc1C	none
CCN(CC1CCOCC1)C(=O)C1CCCN(C(=O)COC)C1 (centres undefined)	none
Cc1cc(-c2cnc(N(C)C)nc2C2CCCN2C(=O)CSc2nc(C)c(C)o2)on1 (centres undefined)	none
CCCn1cc(CCNC(=O)c2cc3ccccc3[nH]2)c2cccnc21	Tg IFNy HTS -83
Cc1ccc(C(=O)N2CCc3c(nnn3C)C2COCC2CC2)o1 (centres undefined)	none
Cc1cc(C)n(Cc2nc(-c3ccc(NC(=O)c4ccc(F)cc4)cc3)oc2C)n1	none
COc1ccccc1OC1CCN(C(=O)c2ncc[nH]2)CC1	none
CN(C)C[C@@H]1CCC[C@@H]2CN(c3ncccn3)C[C@H]21	none
COc1cccc(-n2c(=O)c(C(=O)NCc3ccccc3Cl)c(O)c3cccnc32)c1	Tg IFNy HTS -91
CC(Sc1nc(=O)cc(N)n1-c1ccccc1)C(=O)Nc1cccc2ccccc12 (centres undefined)	none
O=c1cc(O)c2c(=O)n(-c3ccccc3)c(-c3ccccc3)cc2o1	Tg IFNy HTS -99.6
CC1(C)CC(=O)c2c(nc3ccccc3c2N)C1	none
c1ccc(-c2cc3ncnc(NCc4ccc5c(c4)OCO5)c3s2)cc1	Tg IFNy HTS -105
O=C(Cn1ncc2c(N3CCOCC3)ncnc21)NCc1ccc(C(F)(F)F)cc1	none
Cc1cc(C(=O)N2CCC(c3cc4c(ncn4C)c(NCC4CC4)n3)CC2)ccc1Cl	Tg IFNy HTS -85.0
CN(C)C(=O)COCC12CCCOC1CCN(C(=O)N1CCCC1)C2 (centres undefined)	none
CC(C)C(c1nnnn1Cc1ccccc1)N(Cc1cccnc1)Cc1ccccc1Cl (centres undefined)	none
Cc1sc(-c2nc(C(C)C)cs2)cc1S(=O)(=O)N1CCC(C)CC1	Tg IFNy HTS -89
COc1cc(C2c3c([nH]c(=O)[nH]c3=O)Nc3ccc4ccccc4c32)ccc1OC(C)=O (centres undefined)	Tg IFNy HTS -112
Cc1ncsc1C(=O)N1CCCC(C(=O)c2cnn(-c3ccc(F)cc3)c2N)C1 (centres undefined)	none
CCc1cccc(NC(=O)COc2nc(C)nc3ccccc23)c1	none
Cc1cccc(CN2CCCC3(CCN(C(=O)c4cccn4C)C3)C2)n1 (centres undefined)	none
CCOc1ccccc1-c1noc(-c2c(O)c3cc(F)ccc3n(CC)c2=O)n1	none
Cc1nnc(CN(C)C(=O)CC2COc3ccc(C(=O)N(C)C)cc3N2C)o1 (centres undefined)	none
COc1cc2c(cc1OC(C)C)[C@H](c1ccc(Cl)cc1)N(c1ccc(N(C)CC3CCC(N4CCN(C)C(=O)C4)CC3)cc1)C(=O)C2 (some centres undefined)	Tg IFNy HTS -79
CS(=O)(=O)N1C[C@H]2COC[C@@]2(C(=O)NCc2ccccn2)C1	none
COc1ccc(C(=O)NCCc2csc(-c3cccc(F)c3)n2)cc1OC	none
Cc1c(C(=O)N2CCN(C3CCCCC3)CC2)cnn1-c1nccc(-c2ccccc2F)n1	none
CS(=O)(=O)N1CCO[C@H]2CCN(C(=O)C3CC=CC3)C[C@H]21	none
CC(=O)N1CCC(C(=O)NCc2ccccc2)(N(C(=O)c2ccc(C)cc2)c2cccc(C)c2C)CC1	none
O=C(NCCc1csc(-c2ccccc2)n1)[C@H]1CCCN1C(=O)c1ccco1	none
COc1ccc(C2NC(=S)NC3=C2CCc2ccccc23)cc1 (centres undefined)	none
CNCCCCc1cnc(C)c2[nH]c3ccccc3c12	Tg IFNy HTS -95
Cc1nc(-c2ccc(F)cc2)sc1CCNC(=O)C(=O)Nc1cc(F)ccc1F	none
Cc1cc(C)n(CCNC(=O)Cn2nc(C)c(C)c2C)n1	none
COCC#Cc1ccc2c(c1)O[C@@H](CN(C)C(=O)C1CCOCC1)[C@H](C)CN([C@@H](C)CO)S2(=O)=O	none
CC(=O)NC1=NN(C(C)=O)C(C)(c2ccccc2)S1 (centres undefined)	Tg IFNy HTS -77!
O=C(Nc1ccc(Sc2cccs2)cc1)c1ccc(Cl)cc1	none
CC(C)CC(=O)Nc1n[nH]c2c1CN(C(=O)C1CCN(C)CC1)C2(C)C	Tg IFNy HTS -76.1
COc1cc2ncnc(Sc3ccc(Cl)cc3)c2cc1OC	none
Cc1ccccc1S(=O)(=O)N1C[C@H]2C[C@H](C(=O)NC(C)C)[C@@H](C1)O2	none
COc1cc2ncnc(Nc3ccc(F)c(Cl)c3)c2cc1OCCCN1CCOCC1	none

Assay outcomes deposited in PubChem by Broad Institute.
